Assay outcomes deposited in PubChem BioAssay by National Center for Advancing Translational Sciences (NCATS).
BAZ2B block = inhibitors of human BAZ2B bromodomain. Q9UIF8. AlphaScreen BAZ2B-H3K14Ac peptide displacement. Potency, µM (highest dose often 114 µM), without a hit: at the highest dose activity change, negative = inhibition, actives largely listed as inhibitors. actives 4.4% (n = 360,000). AID 504333; also: % is scaled to controls: 0 for no effect and ±100 for the full control effect; nearly all actives have a fitted effect of over 60% in size
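AlphaScreen displacement of biotin-H3(5-23)K14Ac peptide (50 nM final) from BAZ2B (50 nM final) in PBS pH 7.4, 0.01% Tween-20; complex preformed 30 min RT, then compounds (top 110 uM) 30 min RT, beads 20 min dark.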
Sfp inh = inhibitors of Bacillus subtilis Sfp phosphopantetheinyl transferase; AID 1490; Q9F4F7; Biochemical Sfp PPTase activity, qHTS; Potency, µM, without a hit: largest response in the series, negative = inhibition, actives largely listed as inhibitors; actives 3.5% (n = 310,000);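 also: the enzyme is Sfp with the accession as filed and its product quenches rhodamine fluorescence; 0% = enzyme reaction without inhibitor and -100% = no enzyme wells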
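Compounds were incubated with enzyme (final 15 nM) for 15 min at room temperature before substrate addition started the reaction. Fluorescence at 525 nm excitation, 598 nm emission was recorded immediately and after 30 minutes.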
G9a block = G9a (human) methyltransferase inhibition. G9a H3K9 monomethylation, AlphaScreen, 2 h. AID 504332. actives 8.8% (n = 350,000). Potency, µM (titrated, usually from 102 µM), for the others: at the highest dose activity, negative = inhibition, hits mostly inhibitors. Q96KQ7; also: % is scaled to controls: 0 for no effect and ±100 for the full control effect; nearly all actives have a fitted effect of over 75% in size
Target sequence (Q96KQ7 913-1193 limits assumed): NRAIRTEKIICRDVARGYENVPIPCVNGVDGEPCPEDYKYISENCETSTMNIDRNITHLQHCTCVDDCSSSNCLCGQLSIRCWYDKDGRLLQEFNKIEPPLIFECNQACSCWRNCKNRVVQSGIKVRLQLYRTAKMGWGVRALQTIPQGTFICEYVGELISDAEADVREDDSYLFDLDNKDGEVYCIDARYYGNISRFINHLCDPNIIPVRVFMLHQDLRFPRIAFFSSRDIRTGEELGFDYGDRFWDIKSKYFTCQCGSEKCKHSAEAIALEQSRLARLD
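Enzyme 20 nM + cpd, 15 min RT; add b-H3K9 pep 500 nM / SAM 20 uM; 2 h RT; anti-H3K9me1 Ab 0.5 ug/mL + SA donor / anti-rabbit acceptor beads 20 ug/mL each, 10 min; AlphaScreen read.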
HP1b binding inh = HP1-beta chromodomain-methylated histone interaction inhibition. P83916. Potency, µM (titrated, usually from 114 µM), for inactives: at the top dose activity change, negative = inhibition, most hits filed as inhibitors. AlphaScreen HP1-beta / biotin-H3K9me3 peptide binding. actives 0.56% (n = 390,000). AID 540317; also: nearly all actives have a fitted effect of over 70% in size
Target sequence (P83916 whole entry, looked up): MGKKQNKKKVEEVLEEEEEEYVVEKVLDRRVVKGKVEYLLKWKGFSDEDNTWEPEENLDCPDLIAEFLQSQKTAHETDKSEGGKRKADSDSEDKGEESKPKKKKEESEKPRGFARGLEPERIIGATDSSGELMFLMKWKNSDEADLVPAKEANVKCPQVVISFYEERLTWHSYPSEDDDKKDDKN
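AlphaScreen: HP1-beta (50 nM) preformed 30 min with biotin-H3(1-18)K9me3 peptide (50 nM) in PBS pH 7.4, 0.01% Tween-20. Compound added for 30 min at RT, then streptavidin donor/nickel chelate acceptor beads (10 ug/mL) for 30 min.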
JMJD2A Tudor = blocks the human JMJD2A Tudor domain; AlphaScreen JMJD2A-Tudor / H3K4me3 peptide binding; Potency, µM (titrated, usually from 114 µM), for inactives: top-dose activity change, negative = inhibition, most hits filed as inhibitors; actives 4.4% (n = 390,000); AID 504339; also: % is scaled to controls: 0 for no effect and ±100 for the full control effect; nearly all actives have a fitted effect of over 50% in size
* hit, by the source's call; u = inconclusive; x = no result given; ! = not confirmed by another sample; [ ] = another dose, or the depositor's remark. In the library only some 12% were active in any assay of this set; here they are far more common. Calls follow the shape of the dose curve; as a rule, active = well fitted curve in the direction sought with a large enough effect; inconclusive = small, poorly fitted or top-dose-only effect, or another doubt; inactive = no such curve, though single readings can be large; an effect the other way counts as inactive or inconclusive. Potency is read from the fitted curve at half-maximal effect.

SMILES	BAZ2B block	Sfp inh	G9a block	HP1b binding inh	JMJD2A Tudor
C=CCNC(=S)Nc1sc2c(c1C#N)CCCC2	-30%	u	45µM*	1%	-6%
CCN(CC)CCCNC(=O)CCc1c(C)nc2c(c1C)c(=O)n(C)c(=O)n2C	-21%	x	2%[59 µM]	18%	-6%
O=C(c1cc(C2CC2)nn1-c1ccccc1)N1CCN(Cc2ccc(Cl)cc2)CC1	-35%	x	-10%[12.7 µM]	14%	-23%
O=C(COC(=O)c1c[nH]c2ccccc12)Nc1ccccc1	x	x	x	5%	-12%
S=c1[nH]nc(Cc2sc(-c3ccccc3)nc2-c2ccccc2)o1	u	6%	28µM*	2%	-32%
CCc1ccc(NC(=O)C[n+]2cc(-c3ccc(C)cc3)n3c2CCC3)cc1	-14%	2%	-34%	34%	-18%
Cc1ccc(/C=C2\C(=O)ON=C2c2ccccc2)o1	-20%	15%	-13%	u	-34%
N#C/C(=C\c1ccc(O)c(O)c1)C(=O)NCCCc1ccccc1	8.9µM*	63µM*!	3.4µM*	u	45µM*
O=C(O)/C(=C\c1ccc(-c2ccccc2[N+](=O)[O-])o1)c1ccccc1	u	-40%	u	-16%	u
CCN(CC)C(=O)CSc1nc2c(sc(=S)n2-c2ccccc2)c(=O)n1-c1ccccc1OC	-9%	15%	12%	10%	-25%
Cc1ccccc1-c1noc(-c2ccccc2C(=O)NCc2ccco2)n1	-25%	45µM*	u	u	-17%
COc1ccc(NC(=O)C2CCN(S(=O)(=O)c3c(C)noc3/C=C/c3ccco3)CC2)cc1	x	x	-58%[59 µM]	-11%	10µM*
CC(C)(C)C(=O)/C(=C\c1ccc([N+](=O)[O-])cc1)n1cncn1	8%	14µM*	u	x	x
CCc1cc(=O)oc2c(CNC(Cc3ccccc3)C(=O)O)c(O)ccc12 (centres undefined)	2%	-6%	-4%	57%	-29%
O=C1CC(C(=O)Nc2cccc(Cl)c2)n2ncnc2N1 (centres undefined)	-14%	20%	-3%	34%	-10%
O=C(O)c1n[nH]c2c1CCCCC2	50µM*	-29%	10µM*	3%	u
CCN1CCN(C(CNS(=O)(=O)c2ccc(Br)cc2)c2cccnc2)CC1 (centres undefined)	-1%	9%	20%	34%	-10%
COc1ccc(C(=O)NCCNc2nc3c(C)cccc3cc2C#N)cc1	x	x	x	43%	13%
CC(=O)c1ccc(NS(=O)(=O)c2ccc3ccccc3c2)cc1	-6%	27%	5%[59 µM]	-6%	-16%
COc1ccc2ccc3c(c2c1)N=C[C@]1(O3)N(C)c2ccccc2C1(C)C	50µM*	50µM*	29%[0.501 µM]	u	-28%[11.4 µM]
Cc1n[nH]c(C)c1Sc1ccccc1[N+](=O)[O-]	u	6%	-27%	-17%	-34%
Oc1c(N=NC(=S)Nc2ccccc2F)c2ccccc2n1Cc1ccccc1F	-32%	2%	11µM*	u	u
CN(C(=O)CSc1nnc(COc2ccccc2F)n1N)C1CCS(=O)(=O)C1 (centres undefined)	0%	x	20µM*	-9%	-13%
Cc1cccc(C(=O)Nc2cccc(NC(=O)c3ccccc3)c2)c1	u	2%	x	11%	-17%
O=C(NCc1n[nH]c(=S)n1-c1ccc(Br)cc1)c1cccs1	-16%	22%	10µM*	2%	25µM*
CCOC(=O)c1[nH]c(C)c(C(=O)OCC)c1C	-29%	-6%	-23%	16%	-28%
CCn1c(SCC(=O)NC2CCCC2)nnc1-c1ccco1	3%	9%	6%	-19%	-8%
CCN1CCN(c2ncc3c(n2)CCN(Cc2sccc2C)C3)CC1	u	x	18µM*	21%	u
N#Cc1c(-c2c(Cl)cccc2Cl)noc1/C=C/Nc1ccc(C(=O)O)cc1	u	5%	-37%	12%	-35%
NCc1oc(-c2ccccc2)cc1C(=O)O	-2%	-21%	50µM*	7%	-20%
